Assay [1] can be described thus: ATG_CRE_CIS: Attagene CIS-FACTORIAL HepG2 Assay for human cAMP Responsive Element (CRE) binding protein 3 (AID 2282926). The note with it: HepG2 CRE cis-reporter, Attagene multiplexed mRNA; actives raise or lower the signal. Summed up:
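Transfected HepG2 were treated for 24 hours, then RNA was extracted and reporter cDNA amplified with sequence-specific primers. Labelled fragments were separated by capillary electrophoresis, and the CRE signal was fitted bidirectionally with DMSO as baseline.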

In assay [2] the target is CCAAT/enhancer-binding protein beta (Homo sapiens) (UniProt P17676). The assay is described as follows: ATG_C_EBP_CIS: Attagene CIS-FACTORIAL HepG2 Assay for human CCAAT/Enhancer Binding Protein (C/EBP) beta (AID 2282927). The note with it: HepG2 Attagene cis-factorial transcription factor reporter; actives raise or lower the signal. Summed up: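 Following a 24 h incubation with test chemical, transfected HepG2 cells yielded RNA whose reporter transcripts were quantified by RT-PCR and fluorescent capillary electrophoresis, with DMSO serving as baseline for bidirectional fitting.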
CCAAT/enhancer-binding protein beta (Homo sapiens), sequence (P17676 whole entry, looked up): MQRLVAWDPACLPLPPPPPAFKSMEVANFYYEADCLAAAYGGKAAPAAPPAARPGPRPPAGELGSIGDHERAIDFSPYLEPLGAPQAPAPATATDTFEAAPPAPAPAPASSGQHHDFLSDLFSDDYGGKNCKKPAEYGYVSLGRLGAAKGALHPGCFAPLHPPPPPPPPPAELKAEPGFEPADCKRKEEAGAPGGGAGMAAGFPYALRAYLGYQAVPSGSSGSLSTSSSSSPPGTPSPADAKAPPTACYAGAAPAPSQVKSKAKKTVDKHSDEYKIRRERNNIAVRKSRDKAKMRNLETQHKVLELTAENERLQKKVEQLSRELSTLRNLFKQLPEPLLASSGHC

Assay [3] in a line: ATG_CMV_CIS: Attagene CIS-FACTORIAL HepG2 Assay for human CMV (Internal Marker) (AID 2282928).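 Also: endpoint acts as a background internal control marker rather than a target.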 The note with it: HepG2 CMV promoter reporter, transcription factor profiling; actives raise or lower the signal. Summed up: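 After transient transfection of HepG2 with reporter transcription units driven by cis-regulatory promoters, cells receive test chemical for 24 h. Labeled reporter amplicons, digested with HpaI, are sized and quantified by capillary electrophoresis against DMSO.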

Assay [4] is described as follows: ATG_DR4_LXR_CIS: Attagene CIS-FACTORIAL HepG2 Assay for human Liver X Receptor (LXR), DR4 submotif (AID 2282929). As to conditions: HepG2 Attagene DR4 cis-reporter, mRNA transcription; actives raise or lower the signal. Summed up:
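Measures endogenous transcription factor activity via a DR4-driven reporter transcript in human HepG2 cells. Compounds incubated 24 h; mRNA quantified by RT-PCR and capillary electrophoresis, analysed as gain or loss of signal versus DMSO.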

The target of assay [5] is Aryl hydrocarbon receptor (Homo sapiens) (UniProt P35869). Put plainly: ATG_Ahr_CIS: Attagene CIS-FACTORIAL HepG2 Assay for human Aryl Hydrocarbon Receptor (Ahr) (AID 2282930). The note with it: HepG2 AhR cis-factorial reporter transcription; actives raise or lower the signal. Summed up:
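Values derive from bidirectional fitting against DMSO negative control. Underlying signal: cis-element reporter mRNA in transiently transfected HepG2, harvested 24 h post-dose and measured by RT-PCR plus capillary electrophoresis.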

A short description of assay [6]: ATG_AP_1_CIS: Attagene CIS-FACTORIAL HepG2 Assay for human Activator Protein 1 (AP-1) (AID 2282931). The note with it: HepG2 Attagene cis-factorial AP-1 reporter mRNA; actives raise or lower the signal. Summed up:
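Bidirectional concentration-response fitting against DMSO controls. Underlying signal: reporter mRNA from cis-promoter constructs in transiently transfected HepG2, measured after 24 h by RT-PCR and capillary electrophoresis.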

Assay [7] can be described thus: ATG_AP_2_CIS: Attagene CIS-FACTORIAL HepG2 Assay for human Activator Protein 2 (AP-2) (AID 2282932). As to conditions: HepG2 AP-2 cis-reporter, Attagene transcription factor profiling; actives raise or lower the signal. Summed up:
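HepG2 cells were transiently transfected with multiple cis-promoter reporter transcription units and dosed for 24 h. Reporter mRNA was measured by RT-PCR with capillary electrophoresis fluorescence; bidirectional fits relative to DMSO baseline.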

A short description of assay [8]: ATG_BRE_CIS: Attagene CIS-FACTORIAL HepG2 Assay for human Bone Morphogenetic Protein (BMP) Response Element (BRE) (AID 2282933). As to conditions: HepG2 BMP response element reporter, Attagene transcription factor profiling; actives raise or lower the signal. Summed up:
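After a 24 h chemical treatment, transiently transfected HepG2 cells were lysed for RNA; reporter transcripts were quantified by fluorescent RT-PCR and capillary electrophoresis, normalised to DMSO.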

The target of assay [9] is Retinoic acid receptor alpha (Homo sapiens) (UniProt P10276). Put plainly: ATG_DR5_RAR_CIS: Attagene CIS-FACTORIAL HepG2 Assay for human Retinoic Acid Receptor Alpha (RARE), DR5 submotif (AID 2282934).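 As to AC50: reporter responds to endogenous RAR alpha beta and gamma in HepG2 not RARA alone.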 The note with it: HepG2 Attagene cis-factorial RARE DR5 reporter, mRNA; actives raise or lower the signal. Summed up:
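Endpoint fitted in both directions relative to DMSO as negative control. It reflects DR5 cis-element reporter mRNA induction in transiently transfected HepG2 cells, measured 24 h after dosing through RT-PCR and fluorescent capillary electrophoresis.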

The target in assay [10] is Transcription factor E2F1 (Homo sapiens) (UniProt Q01094). The assay is described as follows: ATG_E2F_CIS: Attagene CIS-FACTORIAL HepG2 Assay for human E2F Transcription Factor 1 (AID 2282935). As to conditions: HepG2 Attagene cis-reporter, E2F reporter RNA transcripts; actives raise or lower the signal. Summed up:
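HepG2 cells transiently transfected with multiplexed cis-element reporter units, dosed for 24 h. Reporter mRNA measured by RT-PCR, 6-FAM primer-extension labeling, HpaI digestion and capillary electrophoresis; bidirectional fit versus DMSO baseline.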

A short description of assay [11]: ATG_E_Box_CIS: Attagene CIS-FACTORIAL HepG2 Assay for human Enhancer Box (E-box) (AID 2282936). As to conditions: HepG2 E-box cis-reporter transcription, actives raise or lower the signal. Summed up:
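HepG2 cells transiently transfected with multiplexed cis-element reporter units sensing endogenous transcription factor activity; 24 h compound exposure. Reporter mRNA measured by RT-PCR, 6-FAM primer extension, HpaI digestion and capillary electrophoresis; bidirectional fit versus DMSO.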

Assay [12] is described as follows: ATG_M_61_CIS: Attagene CIS-FACTORIAL HepG2 Assay for M61 Transcription Factor (Internal Marker) (AID 2282937). As to conditions: HepG2 Attagene CIS-FACTORIAL M61 internal marker reporter; actives raise or lower the signal. Summed up: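 Fluorescence from labelled cDNA fragments, separated by capillary electrophoresis, quantifies reporter induction. HepG2 cells bearing transiently transfected cis-promoter MRTUs were incubated with test chemical for 24 h; DMSO defined baseline for gain/loss fitting.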

A short description of assay [13]: ATG_EGR_CIS: Attagene CIS-FACTORIAL HepG2 Assay for human Early Growth Response 1 (EGR1) (AID 2282938). The note with it: HepG2 Attagene CIS-FACTORIAL EGR reporter mRNA; actives raise or lower the signal. Summed up:
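Cell-based multiplex transcription assay: HepG2 carrying transfected cis-element reporter units, 24 h chemical treatment. Fluorescence from capillary electrophoresis of RT-PCR products gives mRNA levels; fitting is bidirectional relative to DMSO.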

The nature of assay [14]: ATG_M_19_CIS: Attagene CIS-FACTORIAL HepG2 Assay for M19 Transcription Factor (Internal Marker) (AID 2282939). The note with it: HepG2 Attagene CIS-FACTORIAL M19 internal marker reporter; actives raise or lower the signal. Summed up: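 In this multiplexed cell assay, transiently transfected HepG2 reporter units report endogenous transcription-factor activity; after 24 hours of treatment, labelled reporter cDNA fragments are quantified by capillary electrophoresis and fitted bidirectionally against DMSO.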

The nature of assay [15]: ATG_Ets_CIS: Attagene CIS-FACTORIAL HepG2 Assay for human Erythroblast Transformation Specific (ETS) (AID 2282941). As to conditions: HepG2 ETS cis-reporter transcription, actives raise or lower the signal. Summed up:
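Human HepG2 hepatoma cells were transiently transfected with promoter-driven reporter constructs and treated for 24 hours. Reporter transcripts were quantified by RT-PCR with fluorescent primer extension; bidirectional curve fitting used DMSO as reference.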

The target in assay [16] is Hepatocyte nuclear factor 3-beta (Homo sapiens) (UniProt Q9Y261). The assay is described as follows: ATG_FoxA2_CIS: Attagene CIS-FACTORIAL HepG2 Assay for human Forkhead box A2 (FOXA2) (AID 2282942). As to conditions: HepG2 cis-reporter transcription factor activity, 24 h; actives raise or lower the signal. Summed up:
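In transiently transfected human HepG2 cells, promoter-driven reporter mRNA levels after 24 h chemical exposure are determined via RT-PCR with capillary electrophoresis. DMSO serves as baseline for bidirectional fitting.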

Assay [17] in a line: ATG_FoxO_CIS: Attagene CIS-FACTORIAL HepG2 Assay for human Forkhead box O (FoxO) (AID 2282943). As to conditions: HepG2 Attagene cis-reporter, FoxO element, mRNA; actives raise or lower the signal. Summed up: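 Values reflect reporter mRNA induction or loss in HepG2 cells 24 h post-dosing, fitted bidirectionally with DMSO as negative control and baseline. Detection used RT-PCR and fluorescence capillary electrophoresis.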

Assay [18] can be described thus: ATG_GLI_CIS: Attagene CIS-FACTORIAL HepG2 Assay for human Zinc Finger Protein GLI1 (AID 2282945). As to conditions: HepG2, Attagene cis-factorial reporter mRNA, GLI element; actives raise or lower the signal. Summed up: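 HepG2 cells transiently transfected with cis-promoter multiplexed reporter units report endogenous transcription factor activity. After 24 h chemical exposure, reporter mRNA was quantified by RT-PCR, 6-FAM labelling, HpaI digestion and capillary electrophoresis, with bidirectional fitting against DMSO.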

The target of assay [19] is Bile acid receptor (Homo sapiens) (UniProt Q96RI1). The assay is described as follows: ATG_IR1_CIS: Attagene CIS-FACTORIAL HepG2 Assay for human Nuclear Receptor Subfamily 1 Group H Member 4 (NR1H4), IR1 submotif (AID 2282946). As to conditions: IR1 reporter transcription, actives raise or lower the signal. Summed up: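 Transient MRTU transfection, HepG2; 24 h dosing; RNA → RT-PCR → 6-FAM primer extension → HpaI digest → capillary electrophoresis fluorescence. Gain/loss of signal fitted relative to DMSO.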
Bile acid receptor (Homo sapiens), sequence (Q96RI1 whole entry, looked up): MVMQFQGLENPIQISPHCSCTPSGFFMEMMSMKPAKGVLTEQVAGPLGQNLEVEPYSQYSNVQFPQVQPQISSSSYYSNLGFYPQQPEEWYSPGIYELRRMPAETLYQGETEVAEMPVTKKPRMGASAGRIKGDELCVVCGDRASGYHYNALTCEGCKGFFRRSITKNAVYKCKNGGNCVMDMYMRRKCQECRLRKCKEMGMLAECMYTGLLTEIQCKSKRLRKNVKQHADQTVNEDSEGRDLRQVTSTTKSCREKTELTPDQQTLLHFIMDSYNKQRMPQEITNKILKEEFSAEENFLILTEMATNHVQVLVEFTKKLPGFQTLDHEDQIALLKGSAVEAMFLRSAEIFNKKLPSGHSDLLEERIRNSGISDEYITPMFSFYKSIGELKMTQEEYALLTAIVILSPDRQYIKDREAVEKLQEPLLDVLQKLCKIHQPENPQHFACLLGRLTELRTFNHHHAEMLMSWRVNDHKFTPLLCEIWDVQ

Assay [20] is described as follows: ATG_GATA_CIS: Attagene CIS-FACTORIAL HepG2 Assay for human GATA Binding Protein (AID 2282944). As to conditions: HepG2 GATA cis-element reporter, Attagene multiplex mRNA; actives raise or lower the signal. Summed up: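 Measures endogenous transcription factor-driven reporter mRNA in HepG2 cells transiently carrying cis-regulated constructs. 24 h dosing; RNA via oligo(dT) reverse transcription, PCR, HpaI digestion, capillary electrophoresis; fitted relative to DMSO.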

As a reminder, the AC50 is the concentration at which the activity in the assay is half-maximal.

Activity calls are given as the source filed them. The calls were made as follows: active = hit-call score of the fitted dose curve at least 0.9, where 1 is the maximum; inactive = score below 0.9.

Hepatocyte nuclear factor 3-beta (Homo sapiens), sequence (Q9Y261 whole entry, looked up): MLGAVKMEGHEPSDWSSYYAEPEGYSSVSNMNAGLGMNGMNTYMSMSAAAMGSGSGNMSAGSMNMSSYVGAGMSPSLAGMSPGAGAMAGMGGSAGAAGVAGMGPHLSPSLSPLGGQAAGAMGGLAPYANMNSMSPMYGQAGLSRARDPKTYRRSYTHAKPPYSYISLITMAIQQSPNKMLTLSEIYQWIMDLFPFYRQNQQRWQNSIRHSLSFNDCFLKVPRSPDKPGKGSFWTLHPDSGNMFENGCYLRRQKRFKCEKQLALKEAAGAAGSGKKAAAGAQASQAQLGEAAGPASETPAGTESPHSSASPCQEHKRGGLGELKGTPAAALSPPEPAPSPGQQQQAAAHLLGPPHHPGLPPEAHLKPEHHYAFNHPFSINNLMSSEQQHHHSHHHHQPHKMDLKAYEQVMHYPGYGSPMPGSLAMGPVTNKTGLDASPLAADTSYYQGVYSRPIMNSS
Transcription factor E2F1 (Homo sapiens), sequence (Q01094 whole entry, looked up): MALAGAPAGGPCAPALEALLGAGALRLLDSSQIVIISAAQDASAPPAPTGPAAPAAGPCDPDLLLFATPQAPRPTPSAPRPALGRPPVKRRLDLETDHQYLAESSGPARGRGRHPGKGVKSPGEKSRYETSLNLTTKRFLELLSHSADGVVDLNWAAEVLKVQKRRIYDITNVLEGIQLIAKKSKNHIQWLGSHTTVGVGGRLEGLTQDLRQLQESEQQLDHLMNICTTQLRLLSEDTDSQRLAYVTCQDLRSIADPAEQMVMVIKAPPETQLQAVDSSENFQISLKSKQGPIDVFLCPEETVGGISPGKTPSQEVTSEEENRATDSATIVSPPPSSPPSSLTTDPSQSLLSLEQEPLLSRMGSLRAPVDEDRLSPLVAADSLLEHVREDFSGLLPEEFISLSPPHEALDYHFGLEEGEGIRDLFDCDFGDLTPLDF
Retinoic acid receptor alpha (Homo sapiens), sequence (P10276 whole entry, looked up): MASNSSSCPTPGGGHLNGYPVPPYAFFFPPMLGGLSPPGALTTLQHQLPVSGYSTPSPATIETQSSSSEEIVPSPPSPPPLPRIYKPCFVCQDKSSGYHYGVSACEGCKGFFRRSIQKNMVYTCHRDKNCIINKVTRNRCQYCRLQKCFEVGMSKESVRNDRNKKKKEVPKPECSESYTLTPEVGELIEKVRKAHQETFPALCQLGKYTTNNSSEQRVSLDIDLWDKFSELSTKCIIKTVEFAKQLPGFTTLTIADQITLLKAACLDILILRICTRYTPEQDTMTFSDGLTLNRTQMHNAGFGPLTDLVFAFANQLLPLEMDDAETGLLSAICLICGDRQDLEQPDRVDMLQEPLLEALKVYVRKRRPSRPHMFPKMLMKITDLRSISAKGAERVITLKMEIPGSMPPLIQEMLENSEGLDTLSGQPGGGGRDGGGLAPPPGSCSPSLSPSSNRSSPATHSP
Aryl hydrocarbon receptor (Homo sapiens), sequence (P35869 whole entry, looked up): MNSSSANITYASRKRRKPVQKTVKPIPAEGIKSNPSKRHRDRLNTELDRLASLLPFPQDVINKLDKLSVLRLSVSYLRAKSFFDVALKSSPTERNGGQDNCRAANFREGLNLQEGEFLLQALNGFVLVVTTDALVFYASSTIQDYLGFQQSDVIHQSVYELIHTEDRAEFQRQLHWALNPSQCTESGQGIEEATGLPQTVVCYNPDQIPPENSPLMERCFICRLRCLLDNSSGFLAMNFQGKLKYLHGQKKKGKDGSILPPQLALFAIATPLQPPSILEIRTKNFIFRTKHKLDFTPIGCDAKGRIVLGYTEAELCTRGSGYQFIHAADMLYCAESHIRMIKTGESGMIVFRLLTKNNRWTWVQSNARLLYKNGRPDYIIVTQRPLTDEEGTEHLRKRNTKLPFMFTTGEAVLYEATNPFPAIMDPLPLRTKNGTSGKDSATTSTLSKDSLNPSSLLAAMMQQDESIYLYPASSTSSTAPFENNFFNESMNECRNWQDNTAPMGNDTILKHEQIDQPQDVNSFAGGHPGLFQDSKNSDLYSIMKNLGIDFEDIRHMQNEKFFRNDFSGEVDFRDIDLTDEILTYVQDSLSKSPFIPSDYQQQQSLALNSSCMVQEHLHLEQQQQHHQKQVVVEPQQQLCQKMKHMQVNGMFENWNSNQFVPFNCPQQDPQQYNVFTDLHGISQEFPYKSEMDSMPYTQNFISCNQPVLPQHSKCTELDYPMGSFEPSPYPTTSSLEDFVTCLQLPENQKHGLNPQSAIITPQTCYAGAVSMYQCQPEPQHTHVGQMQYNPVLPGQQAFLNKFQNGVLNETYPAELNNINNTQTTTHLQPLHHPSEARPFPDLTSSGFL

Take `N#CSCSC#N`: the compound was called inactive in assay [1], in assay [2], in [3], in assay [4], in assay [5] and in assay [6]. The compound was classed as inactive in assay [7], in assay [8], in assay [9], in assay [10], in [11] and in assay [12]. For the same compound, the compound was classed as inactive in assay [13], in [14], in assay [15], in assay [16], in assay [17] and in assay [18]. Further, the outcome in assay [19] was inactive.

Turning to `CNC(=O)ON=C(SC)C(=O)N(C)C`, the AC50 in assay [1] was 17400 nM (active); in assay [6], 50000 nM (active). The result in [2], in [3], in assay [4], in assay [5], in assay [7] and in [8] was inactive. For the same compound, the compound was called inactive in [9], in assay [10], in [11], in assay [12], in [13] and in assay [14]. The compound was classed as inactive in assay [15], in [16], in [17], in assay [20] and in assay [18].

Turning to `CN1COCN(Cc2cnc(Cl)s2)C1=N[N+](=O)[O-]`, the call in [1], in assay [2], in assay [3], in [4], in [5] and in assay [6] was inactive. Also, the compound was called inactive in [7], in assay [8], in assay [9], in assay [10], in [11] and in [12]. For the same compound, the compound was called inactive in assay [13], in [14], in [15], in assay [16], in assay [17] and in [18]. Further, the call in assay [19] was inactive.

As for `C=C(C)[C@H]1Cc2c(ccc3c2O[C@@H]2COc4cc(OC)c(OC)cc4[C@@H]2C3=O)O1`, the AC50 in assay [1] was 33.7 nM (active); in assay [2], 24.9 nM (active); in assay [3] it was 3.3 nM (active); in assay [6] it was 4.4 nM (active); in [8] it was 10.4 nM (active); in assay [9], 22.9 nM (active). Further, the AC50 in assay [20] was 1210 nM (active). Besides, the outcome in assay [4], in assay [5], in [7], in assay [10], in [12] and in [13] was inactive. Besides, the outcome in assay [14], in [15], in assay [16], in assay [17], in [18] and in assay [19] was inactive.

As for `CN(C)C(=O)Nc1cccc(C(F)(F)F)c1`, the outcome in assay [1], in assay [2], in assay [3], in assay [4], in assay [5] and in assay [6] was inactive. Moreover, the compound was classed as inactive in [7], in [8], in assay [9], in assay [10], in assay [11] and in assay [12]. Also, the compound was classed as inactive in assay [13], in [14], in assay [15], in assay [16], in [17] and in [18].

For `CCCOCC(=Nc1ccc(Cl)cc1C(F)(F)F)n1ccnc1`, the result in assay [1], in [2], in assay [5], in assay [6], in [7] and in assay [8] was inactive. Besides, the compound was classed as inactive in assay [10], in assay [12], in assay [13], in [14], in assay [15] and in [16]. Besides, the compound was classed as inactive in [17], in assay [20], in assay [18] and in assay [19]. The AC50 in [3] was 7000 nM (active); in [4], 1390 nM (active); in assay [9] it was 295 nM (active).

Regarding `CSc1nc(NC(C)C)nc(NC(C)C)n1`, the outcome in [1], in assay [2], in assay [3], in assay [4], in [5] and in assay [6] was inactive. Also, the call in assay [7], in assay [8], in assay [10], in [12], in assay [13] and in assay [14] was inactive. Moreover, the outcome in [15], in assay [16], in [17], in [20] and in assay [18] was inactive. Also, in assay [9], the AC50 was 21900 nM (active).
